From PubChem BioAssay AID1159580 (chemical genetic matrix, 2015)
Hit rate of the full screen: of about 5,500 compounds, about 2,000 (36%) were called active. Roughly 18% stayed inconclusive and do not appear here. No stated cut-off is given here; in the data, active means normalized growth mostly below about 0.91 (no sharp cut-off); inconclusive means no clear call, values can overlap the other calls; inactive means mostly above about 0.92. The list shows a part of the results.

Test: chemical genetic growth profiling, strain panel (AID 1159580);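 further: tested at 20 µM; growth read once vehicle control cultures reached saturation at 30 °C; 1 = growth at the plate median or of vehicle wells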
Settings: S. cerevisiae deletion strains, growth OD

Measured: normalized growth

CCCCCCCCCCCCCC(=O)OC1C(C)C2(O)C(C=C(CO)CC3(O)C(=O)C(C)=CC32)C2C(C)(C)C12OC(C)=O (centres undefined)
inactive: locus YAL013W, strain DEP1, stronger effect = lower value 1 | locus YAL021C, strain ccr4, stronger effect = lower value 0.982 | locus YAL026C, strain drs2, stronger effect = lower value 0.985 | locus YAL030W, strain snc1, stronger effect = lower value 0.991 | locus YBL061C, strain skt5, stronger effect = lower value 0.981 | locus YBR009C, strain hhf1, stronger effect = lower value 0.965 | locus YBR021W, strain FUR4, stronger effect = lower value 0.988 | locus YBR023C, strain chs3, stronger effect = lower value 0.97 | locus YBR171W, strain sec66, stronger effect = lower value 0.981 | locus YBR229C, strain ROT2, stronger effect = lower value 1.02 | locus YBR231C, strain swc5, stronger effect = lower value 0.98 | locus YBR279W, strain paf1, stronger effect = lower value 0.988 | locus YCL011C, strain gbp2, stronger effect = lower value 0.98 | locus YCL016C, strain dcc1, stronger effect = lower value 0.996 | locus YCL029C, strain bik1, stronger effect = lower value 0.996 | locus YCL061C, strain MRC1, stronger effect = lower value 0.987 | locus YCL069W, strain vba3, stronger effect = lower value 0.986 | locus YCR088W, strain abp1, stronger effect = lower value 0.989 | locus YDL005C, strain med2, stronger effect = lower value 0.988 | locus YDL035C, strain GPR1, stronger effect = lower value 1.06 | locus YDL040C, strain nat1, stronger effect = lower value 0.979 | locus YDL074C, strain BRE1, stronger effect = lower value 1.04 | locus YDL101C, strain DUN1, stronger effect = lower value 1.01 | locus YDL134C, strain PPH21, stronger effect = lower value 1.01 | locus YDL185W, strain tfp1, stronger effect = lower value 1.01 | locus YDL192W, strain arf1, stronger effect = lower value 0.997 | locus YDR001C, strain nth1, stronger effect = lower value 0.978 | locus YDR069C, strain doa4, stronger effect = lower value 0.985 | locus YDR101C, strain arx1, stronger effect = lower value 0.996 | locus YDR137W, strain rgp1, stronger effect = lower value 0.97 | locus YDR150W, strain NUM1, stronger effect = lower value 1 | locus YDR159W, strain sac3, stronger effect = lower value 0.969 | locus YDR162C, strain NBP2, stronger effect = lower value 1.03 | locus YDR195W, strain ref2 0.96 | locus YDR297W, strain sur2, stronger effect = lower value 0.985 | locus YDR318W, strain mcm21, stronger effect = lower value 0.985 | locus YDR334W, strain swr1, stronger effect = lower value 0.989 | locus YDR335W, strain msn5, stronger effect = lower value 0.987 | locus YDR388W, stronger effect = lower value 0.99 | locus YDR392W, strain spt3, stronger effect = lower value 0.919 | locus YDR502C, strain sam2, stronger effect = lower value 1 | locus YEL003W, strain gim4, stronger effect = lower value 0.982 | locus YEL037C, strain rad23, stronger effect = lower value 0.978 | locus YEL061C, strain CIN8 (second series), stronger effect = lower value 0.976 | locus YEL061C, strain CIN8, stronger effect = lower value 1.01 | locus YER015W, strain faa2, stronger effect = lower value 0.986 | locus YER016W, strain bim1, stronger effect = lower value 0.98 | locus YER110C, stronger effect = lower value 0.994 | locus YER111C, strain swi4, stronger effect = lower value 0.965 | locus YER155C, strain BEM2 (second series), stronger effect = lower value 0.987 | locus YER155C, strain BEM2, stronger effect = lower value 0.996 | locus YER167W, strain BCK2, stronger effect = lower value 0.988 | locus YFR010W, strain ubp6, stronger effect = lower value 0.977 | locus YGL078C, strain dbp3, stronger effect = lower value 0.99 | locus YGL086W, strain mad1, stronger effect = lower value 0.978 | locus YGL167C, strain pmr1, stronger effect = lower value 0.989 | locus YGL173C, strain kem1, stronger effect = lower value 0.984 | locus YGL227W, strain vid30, stronger effect = lower value 0.979 | locus YGL240W, strain doc1, stronger effect = lower value 0.976 | locus YGL248W, strain PDE1, stronger effect = lower value 1.02 | locus YGL253W, strain hxk2, stronger effect = lower value 0.98 | locus YGR078C, strain PAC10, stronger effect = lower value 1.03 | locus YGR135W, strain pre9, stronger effect = lower value 1.01 | locus YGR229C, strain SMI1, stronger effect = lower value 1.02 | locus YGR252W, strain gcn5, stronger effect = lower value 1.04 | locus YHR013C, strain ard1, stronger effect = lower value 0.934 | locus YHR027C, strain rpn1, stronger effect = lower value 0.994 | locus YHR030C, strain SLT2, stronger effect = lower value 0.995 | locus YHR079C, strain IRE1 (second series), stronger effect = lower value 0.992 | locus YHR094C, strain hxt1, stronger effect = lower value 0.994 | locus YHR129C, strain ARP1, stronger effect = lower value 0.997 | locus YHR142W, strain chs7, stronger effect = lower value 0.952 | locus YHR200W, strain rpn10, stronger effect = lower value 0.989 | locus YIL066C, strain RNR3, stronger effect = lower value 1.01 | locus YIL073C, strain SPO22, stronger effect = lower value 0.986 | locus YIL125W, strain kgd1, stronger effect = lower value 0.991 | locus YIR030C, strain dcg1, stronger effect = lower value 0.994 | locus YJL092W, strain hpr5, stronger effect = lower value 0.984 | locus YJL095W, strain BCK1 (second series), stronger effect = lower value 0.99 | locus YJL095W, strain BCK1, stronger effect = lower value 1 | locus YJL115W, strain asf1, stronger effect = lower value 0.979 | locus YJL129C, strain trk1, stronger effect = lower value 0.962 | locus YJL134W, strain LCB3, stronger effect = lower value 0.992 | locus YJL154C, strain vps35, stronger effect = lower value 0.986 | locus YJL164C, strain tpk1, stronger effect = lower value 1.01 | locus YJL166W, strain qcr8, stronger effect = lower value 0.981 | locus YJL168C, strain set2, stronger effect = lower value 0.993 | locus YJL187C, strain SWE1 (second series), stronger effect = lower value 1.02 | locus YJL187C, strain SWE1, stronger effect = lower value 0.99
